Laboratory results: PubChem BioAssay AID1159580 (chemical genetic matrix, 2015)
Where “and” joins values, the source holds several entries; their conditions need not be identical. Equal entries are not always repeated. Out of some 5,500 compounds screened, about 2,000 (36%) were called active. Another 18% or so got no clear call; they are omitted. Cut-off read from the data, not from the text of the source: active = normalized growth mostly below about 0.91 (no sharp cut-off); inconclusive = no clear call, values can overlap the other calls; inactive = mostly above about 0.92. This is one part of the list.

Assay: chemical genetic growth profiling, strain panel (AID 1159580);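 note: tested at 20 µM; growth read once vehicle control cultures reached saturation at 30 °C; 1 = growth at the plate median or of vehicle wells; lower values mean less growth of the strain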
Conditions: S. cerevisiae deletion strains, growth OD

Measured: normalized growth

OCc1ccccc1O[C@@H]1O[C@H](CO)[C@@H](O)[C@H](O)[C@H]1O
inactive: locus YAL013W, strain DEP1, active compounds read low 0.994 | locus YAL021C, strain ccr4, active compounds read low 0.98 | locus YAL026C, strain drs2, active compounds read low 0.99 | locus YAL030W, strain snc1, active compounds read low 0.964 | locus YBL061C, strain skt5, active compounds read low 0.983 | locus YBR009C, strain hhf1, active compounds read low 0.977 | locus YBR021W, strain FUR4, active compounds read low 1.04 | locus YBR023C, strain chs3, active compounds read low 0.99 | locus YBR171W, strain sec66, active compounds read low 0.98 | locus YBR229C, strain ROT2, active compounds read low 0.95 | locus YBR231C, strain swc5, active compounds read low 0.983 | locus YBR279W, strain paf1, active compounds read low 0.983 | locus YCL011C, strain gbp2, active compounds read low 0.98 | locus YCL016C, strain dcc1, active compounds read low 0.991 | locus YCL029C, strain bik1, active compounds read low 0.994 | locus YCL069W, strain vba3, active compounds read low 1 | locus YCR088W, strain abp1, active compounds read low 0.98 | locus YDL005C, strain med2, active compounds read low 0.989 | locus YDL035C, strain GPR1, active compounds read low 1 | locus YDL040C, strain nat1, active compounds read low 0.994 | locus YDL074C, strain BRE1, active compounds read low 0.966 | locus YDL101C, strain DUN1, active compounds read low 0.976 | locus YDL134C, strain PPH21, active compounds read low 0.987 | locus YDL185W, strain tfp1, active compounds read low 0.983 | locus YDL192W, strain arf1, active compounds read low 0.994 | locus YDR001C, strain nth1, active compounds read low 0.984 | locus YDR069C, strain doa4, active compounds read low 0.987 | locus YDR101C, strain arx1, active compounds read low 0.946 | locus YDR137W, strain rgp1, active compounds read low 1.02 | locus YDR150W, strain NUM1, active compounds read low 0.98 | locus YDR159W, strain sac3, active compounds read low 0.944 | locus YDR162C, strain NBP2, active compounds read low 0.997 | locus YDR195W, strain ref2 0.962 | locus YDR297W, strain sur2, active compounds read low 1 | locus YDR318W, strain mcm21, active compounds read low 0.999 | locus YDR334W, strain swr1, active compounds read low 0.925 | locus YDR335W, strain msn5, active compounds read low 0.989 | locus YDR388W, active compounds read low 0.996 | locus YDR392W, strain spt3, active compounds read low 0.984 | locus YDR502C, strain sam2, active compounds read low 0.987 | locus YEL003W, strain gim4, active compounds read low 0.984 | locus YEL037C, strain rad23, active compounds read low 0.984 | locus YEL061C, strain CIN8 (second series), active compounds read low 0.972 | locus YEL061C, strain CIN8, active compounds read low 0.978 | locus YER015W, strain faa2, active compounds read low 0.998 | locus YER016W, strain bim1, active compounds read low 0.992 | locus YER110C, active compounds read low 0.994 | locus YER111C, strain swi4, active compounds read low 1.01 | locus YER155C, strain BEM2 (second series), active compounds read low 0.998 | locus YER155C, strain BEM2, active compounds read low 0.996 | locus YER167W, strain BCK2, active compounds read low 0.99 | locus YFR010W, strain ubp6, active compounds read low 0.998 | locus YGL078C, strain dbp3, active compounds read low 0.988 | locus YGL086W, strain mad1, active compounds read low 0.97 | locus YGL167C, strain pmr1, active compounds read low 1 | locus YGL173C, strain kem1, active compounds read low 0.995 | locus YGL227W, strain vid30, active compounds read low 0.965 | locus YGL240W, strain doc1, active compounds read low 0.996 | locus YGL248W, strain PDE1, active compounds read low 0.979 | locus YGL253W, strain hxk2, active compounds read low 0.987 | locus YGR078C, strain PAC10, active compounds read low 0.97 | locus YGR135W, strain pre9, active compounds read low 1.07 | locus YGR229C, strain SMI1, active compounds read low 1.01 | locus YGR252W, strain gcn5, active compounds read low 1.08 | locus YHR013C, strain ard1, active compounds read low 1.04 | locus YHR027C, strain rpn1, active compounds read low 0.959 | locus YHR030C, strain SLT2, active compounds read low 0.992 and 0.993 | locus YHR079C, strain IRE1 (second series), active compounds read low 0.983 | locus YHR079C, strain IRE1, active compounds read low 1.03 | locus YHR094C, strain hxt1, active compounds read low 1 | locus YHR129C, strain ARP1, active compounds read low 0.991 | locus YHR142W, strain chs7, active compounds read low 0.984 | locus YHR200W, strain rpn10, active compounds read low 0.987 | locus YIL066C, strain RNR3, active compounds read low 0.967 | locus YIL073C, strain SPO22, active compounds read low 1.02 | locus YIL125W, strain kgd1, active compounds read low 0.989 | locus YIR030C, strain dcg1, active compounds read low 0.997 | locus YJL092W, strain hpr5, active compounds read low 0.997 | locus YJL095W, strain BCK1 (second series), active compounds read low 0.987 | locus YJL095W, strain BCK1, active compounds read low 0.978 and 1.01 | locus YJL115W, strain asf1, active compounds read low 0.992 | locus YJL129C, strain trk1, active compounds read low 0.967 | locus YJL134W, strain LCB3, active compounds read low 0.991 | locus YJL154C, strain vps35, active compounds read low 0.991 | locus YJL164C, strain tpk1, active compounds read low 0.993 | locus YJL166W, strain qcr8, active compounds read low 1.01 | locus YJL168C, strain set2, active compounds read low 0.986 | locus YJL187C, strain SWE1 (second series), active compounds read low 0.952 | locus YJL187C, strain SWE1, active compounds read low 0.997 | locus YJR043C, strain POL32, active compounds read low 0.994
